Laboratory results taken from the supplement of paper PMC6555819.

These sequences were tested on LXRa homodimer (NR concentration 270 nM) (assay: PBM binding z-score (relative to random genomic background probes); higher = stronger binding; sequences stand for … in GC…GCGATTGACAGCGTAGAATGAAGG).
Summary of the method: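 Regression normalization was applied to scanned fluorescence from custom Agilent 4×180K protein-binding microarrays. Before scanning, arrays were incubated 1 h with ligand-free nuclear receptor dimers, and binding was detected with antibodies against each partner (one per run). Binding z-scores use the random background probes as reference.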

Q: For TCATAAAGGTAAACAGGTGAAAGTCCGTAAGTTA, which PBM binding z-score is on record?
A: The PBM binding z-score was 0.0462.

Q: With ATATGTAGGTTACATCCGGTTCATTCAGGCTATG as the sequence, how does the PBM binding z-score read?
A: The PBM binding z-score was 1.07.

Q: TCTATTAGTTGACGGGCAACCGACGAGTCCGTTT was tested. Which PBM binding z-score did it give?
A: Its PBM binding z-score is 0.073.

Q: CAGCCAAGGTCAGGGCCAGTATAGGAGGAACGTT was tested. Which PBM binding z-score did it give?
A: Its PBM binding z-score is -0.277.

Q: With CGTCCAAGGTCAGAGAGGTCAGTCAATGCCGAGT as the sequence, how does the PBM binding z-score read?
A: Its PBM binding z-score is 3.45.

Q: CGTCCAAGGTCAAAAGTCAGTGAAGAGATGACGG was tested. Which PBM binding z-score did it give?
A: Its PBM binding z-score is 0.641.

Q: For TAGCATAGGTCATTGGGCCAGTATAGTACGCATC, which PBM binding z-score is on record?
A: The PBM binding z-score was 1.27.

Q: How did the PBM binding z-score turn out when ATCGAAAGGTCGAAGGTGTGTATACCCACCCGAA was run?
A: Its PBM binding z-score is 0.143.

Q: Which PBM binding z-score does the source give for GTACCAAGGTGAATAGGTTGTTGATGAGTAGGCG here?
A: Its PBM binding z-score is 0.0313.

Q: With TAGCCTAGGTCATTGCGCCAGTATAGTACGCATC as the sequence, how does the PBM binding z-score read?
A: The PBM binding z-score was 1.05.

Q: With AGTCAAAGTTCACTAGTTAACGTAAGATTCAGCT as the sequence, how does the PBM binding z-score read?
A: Its PBM binding z-score is 2.97.

Q: CCTAGTTGGTCAGGAGGGCACACACCGGATATGA was tested. Which PBM binding z-score did it give?
A: The PBM binding z-score was 0.0656.

Q: For TCTTGTAGATCAGCAGGTTCAGAAAGCTGGCCAA, which PBM binding z-score is on record?
A: Its PBM binding z-score is -0.435.

Q: With TCTATTAGTTGAAGGGAAACCGACGAGTCCGTTT as the sequence, how does the PBM binding z-score read?
A: Its PBM binding z-score is 0.189.

Q: ACTACCAGGCCAAGTTTGGGTCACTCAAACAAAG was tested. Which PBM binding z-score did it give?
A: Its PBM binding z-score is 0.197.

Q: How did the PBM binding z-score turn out when GCTAGCAGGCCATTTGGGTCACTCGATGACGGGC was run?
A: Its PBM binding z-score is -0.738.

Q: How did the PBM binding z-score turn out when TCTAGTTGGTCAAAGGTCACACGCTCGAAATGCG was run?
A: The PBM binding z-score was 4.22.

Q: For AGAATGTGGTTATACGTAGATCAGGGAAGAAAGT, which PBM binding z-score is on record?
A: Its PBM binding z-score is 0.177.

Q: Which PBM binding z-score does the source give for CCTTACTGGTCACTGACAGGTTATAGCATTTGGA here?
A: The PBM binding z-score was 0.811.

Q: With TTACCAAGGTGAGCTGAGGTCCTTGATCCAACTC as the sequence, how does the PBM binding z-score read?
A: Its PBM binding z-score is -0.744.

Q: For TCATATAGGTATAGGTGAAAGTCGAACGATATGA, which PBM binding z-score is on record?
A: The PBM binding z-score was -0.346.

Q: ACTAGCAGGCCAAGATTGGGTCACTCAAACAAAG was tested. Which PBM binding z-score did it give?
A: Its PBM binding z-score is -0.493.

Q: For ATCTCTAGGTCACAAGTTCAGTGAAAGAGAGGAC, which PBM binding z-score is on record?
A: The PBM binding z-score was 3.14.

Q: With GGAACGAGGGCAAGTGGATAGCAGAGTTTGATGG as the sequence, how does the PBM binding z-score read?
A: Its PBM binding z-score is -0.0905.

Q: With TGTCAAAGTTCATAGGTAACGTAAGTATCCACAC as the sequence, how does the PBM binding z-score read?
A: Its PBM binding z-score is 4.17.

Q: With GCTATTAGTTGAAACGGCAACCGAATGATTCTCG as the sequence, how does the PBM binding z-score read?
A: The PBM binding z-score was -0.23.

Q: With CAAACTAGGACAAAGGTCAAAGTCGAGCCAACCA as the sequence, how does the PBM binding z-score read?
A: Its PBM binding z-score is 4.5.

Q: For CCTTACGGGTCCAGGTTATAGCACGGGTGGTACG, which PBM binding z-score is on record?
A: Its PBM binding z-score is -0.277.

Q: CGAACTAGGTCATTGACTGGACAGTGAATAGTAA was tested. Which PBM binding z-score did it give?
A: Its PBM binding z-score is 0.235.

Q: Which PBM binding z-score does the source give for TAGCCTAGATCATGCGGGCCAGTATAGTGTCGGC here?
A: The PBM binding z-score was -1.04.

Q: TCTGCTAGGTCAGCGATGGTCAGCTAATCTGCTA was tested. Which PBM binding z-score did it give?
A: Its PBM binding z-score is -0.944.

Q: How did the PBM binding z-score turn out when ACAGACAGGTGATGTAGGTAACTCAGGCTATCAT was run?
A: Its PBM binding z-score is -0.0278.

Q: With TCTTTTAGATCAAAGGTTAAGAAAGCCGAAGCCT as the sequence, how does the PBM binding z-score read?
A: The PBM binding z-score was 0.26.

Q: With TCTTGTAGATCAATAGAGGTTAAGAAGGTGCGCT as the sequence, how does the PBM binding z-score read?
A: Its PBM binding z-score is 0.464.

Q: How did the PBM binding z-score turn out when TCTGCTAGGTCAGTTGGTCACCTAACGAGCTGCC was run?
A: The PBM binding z-score was -0.345.

Q: GTATCAAGGTGAATAGGTCGTTGATGAGTAGGCG was tested. Which PBM binding z-score did it give?
A: The PBM binding z-score was 0.272.

Q: For ATCTCTAGGTAACACGTTCAGTGAAAGAGAGGAC, which PBM binding z-score is on record?
A: Its PBM binding z-score is 0.454.

Q: For TTACCAAGGTGAAAGGTCGTTCATGCACGCCTTG, which PBM binding z-score is on record?
A: Its PBM binding z-score is 0.593.

Q: For ACACGGAGGACAAAGGTCAGAGCTACGCCAGTGA, which PBM binding z-score is on record?
A: The PBM binding z-score was 1.74.

Q: With TCATATAGGTAAACAGGTGACAGTCCGTAAGTTA as the sequence, how does the PBM binding z-score read?
A: Its PBM binding z-score is 0.306.
